# From PubChem BioAssay
# Calls of active or inactive are those of the source.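 Rule for the calls, unless noted: active = normalized viability below 100% at a tested concentration; inactive = the rest.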
# Tests used:
# [1] = survival rescue of mitochondrial mutant cells in low glucose, primary screen, MELAS cybrids, Rieske KO mouse fibroblasts, CellTiter-Glo (AID 1508586;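 active = mean z-score across replicates of 1.96 or higher in either the MELAS or the Rieske mutant cell line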;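 note: z relative to plate mean and SD of compound and empty wells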)
# [2] = viability rescue of complex I mutant cybrids, primary screen, cell-based, galactose medium, ATP luminescence (AID 1645843;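 active = z-score of at least 1.8 in each of two replicates, scored against plate mean and spread of sample wells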;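 note: positive z means more ATP and so rescue of galactose-driven cybrid death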); details: complex I mutant cybrid cells, 72 h, stronger effect = higher value
# [3] = ovarian cancer cell viability with rucaparib, profiling panel, oncology-focused library, rucaparib conditional (AID 1508598); details: patient-derived ovarian cancer cells, CellTiter-Glo viability, 144 h, stronger effect = lower value
# [4] = MELAS cybrid survival, CellTiter-Glo 48 h, stronger effect = higher value
# [5] = Rieske KO mouse fibroblast survival, CellTiter-Glo 72 h
smiles,measurement,setting,value
Cn1nc(C(=O)N2CCCCCC2)c2c1CCC(NCc1ccc(C(F)(F)F)cc1)C2 (configuration not stated),z-score,[1]; [4],-0.174 (inactive)
same,z-score,[1]; [5],-0.22
same,z-score,[2],1.12 (inactive)
C[C@H]1NC(=O)[C@H]2CN(C(=O)Oc3ccc(Cl)cc3)CCN2C1=O,z-score,[1]; [4],-0.514 (inactive)
same,z-score,[1]; [5],0.985
same,z-score,[2],0.585 (inactive)
Cc1ccnn1CCC(=O)N1CC(=O)N(CC(C)C)CC(OCc2ccccn2)C1 (configuration not stated),z-score,[1]; [4],-0.157 (inactive)
same,z-score,[1]; [5],-0.668
same,z-score,[2],0.98 (inactive)
CC(C)CNC(=O)[C@@H]1C[C@H](CN2CCOCC2)CN(Cc2nccn2C)C1,z-score,[1]; [4],0.0237 (inactive)
same,z-score,[1]; [5],0.267
same,z-score,[2],0.2 (inactive)
CC(C)CNC(=O)[C@@H]1C[C@H](CN2CCOCC2)CN(Cc2ccc(O)cc2)C1,z-score,[1]; [4],-0.104 (inactive)
same,z-score,[1]; [5],-0.186
same,z-score,[2],-0.31 (inactive)
COC(=O)c1c(NC(=O)c2ccco2)c2cc(NC3CCOCC3)cnc2n1C,z-score,[1]; [4],-0.622 (inactive)
same,z-score,[1]; [5],-0.251
same,z-score,[2],0.7 (inactive)
COC(=O)CCN1CC(OCc2ccncc2)CN(C(=O)c2csc(SC)n2)CC1=O (configuration not stated),z-score,[1]; [4],-0.62 (inactive)
same,z-score,[1]; [5],-0.661
same,z-score,[2],0.42 (inactive)
O=c1c(/C=C/c2ccccc2)cc2c(n1Cc1ccccn1)CCN(C1CCOCC1)C2,z-score,[1]; [4],-0.0238 (inactive)
same,z-score,[1]; [5],0.293
same,z-score,[2],0.925 (inactive)
COC(=O)c1c(NC(=O)C2CCC2)c2cc(NC3CCSCC3)cnc2n1CCc1ccccn1,z-score,[1]; [4],-0.0865 (inactive)
same,z-score,[1]; [5],-0.308
same,z-score,[2],1.1 (inactive)
O=C(NCCN1CCOCC1)c1cc(-c2ccccc2)cc(S(=O)(=O)N2CCSCC2)c1,z-score,[1]; [4],-0.0926 (inactive)
same,z-score,[1]; [5],-0.421
same,z-score,[2],1.53 (inactive)
CCOC(=O)c1nn(CCc2ccccc2)c2c1CN(C(=O)CCc1nc3ccccc3s1)CC2,z-score,[1]; [4],-0.261 (inactive)
same,z-score,[1]; [5],0.0715
same,z-score,[2],0.345 (inactive)
CCn1nc(C(=O)N2CCCC2)c2c1CCC(NCCC1=CCCCC1)C2 (configuration not stated),z-score,[1]; [4],1.1 (inactive)
same,z-score,[1]; [5],-0.76
same,z-score,[2],-1.23 (inactive)
CCOC(=O)N1CCC(N2CCc3c(cc(-c4cccc(OC)c4OC)c(=O)n3CC3CC3)C2)CC1,z-score,[1]; [4],-0.362 (inactive)
same,z-score,[1]; [5],-0.0606
same,z-score,[2],-0.36 (inactive)
CC(C)N1CC(OCc2ccc(F)cc2)CN(C(=O)c2ccc(C#CC(C)(C)O)o2)CC1=O (configuration not stated),z-score,[1]; [4],-0.3 (inactive)
same,z-score,[1]; [5],-0.177
same,z-score,[2],0.06 (inactive)
Cc1ccc(C(=O)N[C@H]2C[C@H]3C(=O)N[C@@H](Cc4ccc(O)cc4)C(=O)N3C2)cc1F,z-score,[1]; [4],-0.462 (inactive)
same,z-score,[1]; [5],-0.468
same,z-score,[2],0.075 (inactive)
CCCCNC(=O)[C@@H]1C[C@H](CN2CCOCC2)CN(Cc2ccc(O)cc2)C1,z-score,[1]; [4],1.06 (inactive)
same,z-score,[1]; [5],-0.315
same,z-score,[2],0.115 (inactive)
CC(=O)c1cccc(-c2cc3c(n(CC=C(C)C)c2=O)CCN(Cc2cnc(N(C)C)s2)C3)c1,z-score,[1]; [4],-0.385 (inactive)
same,z-score,[1]; [5],0.11
same,z-score,[2],0.475 (inactive)
Cn1nc(C(=O)N2CCCCC2)c2c1CCC(NCC1(c3ccccc3)CCOCC1)C2 (configuration not stated),z-score,[1]; [4],0.135 (inactive)
same,z-score,[1]; [5],0.153
same,z-score,[2],-0.59 (inactive)
Cc1ccc(C(C)CCN2CCC3(CC2)C(=O)N(C(C)C)C(=O)N3CCC(C)C)o1 (configuration not stated),z-score,[1]; [4],-0.199 (inactive)
same,z-score,[1]; [5],-0.496
same,z-score,[2],0.91 (inactive)
CN1CCCc2cc(C(=O)N3CC(=O)N(Cc4ccccc4)CC(OCc4ccccn4)C3)ccc21 (configuration not stated),z-score,[1]; [4],-0.626 (inactive)
same,z-score,[1]; [5],-0.731
same,z-score,[2],0.21 (inactive)
CCCc1c(C(=O)N[C@H]2C[C@H]3C(=O)N[C@H](Cc4ccc(O)cc4)C(=O)N3C2)cnn1-c1ccccc1,z-score,[1]; [4],-0.275 (inactive)
same,z-score,[1]; [5],-0.357
same,z-score,[2],-1.02 (inactive)
CC[C@@H]1NC(=O)[C@H]2CN(C(=O)Oc3cccc4ccccc34)CCN2C1=O,z-score,[1]; [4],0.408 (inactive)
same,z-score,[1]; [5],0.404
same,z-score,[2],-1.61 (inactive)
Cc1c(CN2CC(=O)N(Cc3ccccc3)CC(O)C2)c(=O)n(-c2ccccc2)n1C (configuration not stated),z-score,[1]; [4],0.325 (inactive)
same,z-score,[1]; [5],-0.72
same,z-score,[2],0.83 (inactive)
CCCCNC(=O)[C@@H]1C[C@H](CN2CCOCC2)CN(Cc2ccc(OC)c(OC)c2)C1,z-score,[1]; [4],-0.184 (inactive)
same,z-score,[1]; [5],0.521
same,z-score,[2],1.15 (inactive)
CNS(=O)(=O)c1cc(NCc2cc3ccccc3s2)cc(C(=O)Nc2ccc(OC)cc2)c1,z-score,[1]; [4],0.562 (inactive)
same,z-score,[1]; [5],0.602
same,z-score,[2],2.26 (inactive)
COc1cc([C@H]2c3cc4c(cc3[C@@H](O[C@@H]3O[C@@H]5CO[C@@H](c6cccs6)O[C@H]5[C@H](O)[C@H]3O)[C@H]3COC(=O)[C@H]23)OCO4)cc(OC)c1O,viability,"[3]; at 0.000305 µM, OCI-C5x cells, with rucaparib 10 µM, 100% = cells with rucaparib alone",104% (inactive)
same,viability,"[3]; at 0.000305 µM, OCI-C5x cells, without rucaparib",117% (inactive)
same,viability,"[3]; at 0.000305 µM, OCI-P5x cells, with rucaparib 20 µM, 100% = cells with rucaparib alone",100% (inactive)
same,viability,"[3]; at 0.000305 µM, OCI-P5x cells, without rucaparib",116% (inactive)
same,viability,"[3]; at 0.00122 µM, OCI-C5x cells, with rucaparib 10 µM, 100% = cells with rucaparib alone",115% (inactive)
same,viability,"[3]; at 0.00122 µM, OCI-C5x cells, without rucaparib",111% (inactive)
same,viability,"[3]; at 0.00122 µM, OCI-P5x cells, with rucaparib 20 µM, 100% = cells with rucaparib alone",102% (inactive)
same,viability,"[3]; at 0.00122 µM, OCI-P5x cells, without rucaparib",109% (inactive)
same,viability,"[3]; at 0.00488 µM, OCI-C5x cells, with rucaparib 10 µM, 100% = cells with rucaparib alone",97.4% (active)
same,viability,"[3]; at 0.00488 µM, OCI-C5x cells, without rucaparib",104% (inactive)
same,viability,"[3]; at 0.00488 µM, OCI-P5x cells, with rucaparib 20 µM, 100% = cells with rucaparib alone",100% (inactive)
same,viability,"[3]; at 0.00488 µM, OCI-P5x cells, without rucaparib",109% (inactive)
same,viability,"[3]; at 0.0195 µM, OCI-C5x cells, with rucaparib 10 µM, 100% = cells with rucaparib alone",73.9% (active)
same,viability,"[3]; at 0.0195 µM, OCI-C5x cells, without rucaparib",81.6% (active)
same,viability,"[3]; at 0.0195 µM, OCI-P5x cells, with rucaparib 20 µM, 100% = cells with rucaparib alone",102% (inactive)
same,viability,"[3]; at 0.0195 µM, OCI-P5x cells, without rucaparib",102% (inactive)
same,viability,"[3]; at 0.0781 µM, OCI-C5x cells, with rucaparib 10 µM, 100% = cells with rucaparib alone",63.2% (active)
same,viability,"[3]; at 0.0781 µM, OCI-C5x cells, without rucaparib",73.7% (active)
same,viability,"[3]; at 0.0781 µM, OCI-P5x cells, with rucaparib 20 µM, 100% = cells with rucaparib alone",87.9% (active)
same,viability,"[3]; at 0.0781 µM, OCI-P5x cells, without rucaparib",60.7% (active)
same,viability,"[3]; at 0.313 µM, OCI-C5x cells, with rucaparib 10 µM, 100% = cells with rucaparib alone",78.4% (active)
same,viability,"[3]; at 0.313 µM, OCI-C5x cells, without rucaparib",56.8% (active)
same,viability,"[3]; at 0.313 µM, OCI-P5x cells, with rucaparib 20 µM, 100% = cells with rucaparib alone",71% (active)
same,viability,"[3]; at 0.313 µM, OCI-P5x cells, without rucaparib",35.6% (active)
same,viability,"[3]; at 1.25 µM, OCI-C5x cells, with rucaparib 10 µM, 100% = cells with rucaparib alone",33.4% (active)
same,viability,"[3]; at 1.25 µM, OCI-C5x cells, without rucaparib",21.2% (active)
same,viability,"[3]; at 1.25 µM, OCI-P5x cells, with rucaparib 20 µM, 100% = cells with rucaparib alone",54.6% (active)
same,viability,"[3]; at 1.25 µM, OCI-P5x cells, without rucaparib",23.6% (active)
same,viability,"[3]; at 5 µM, OCI-C5x cells, with rucaparib 10 µM, 100% = cells with rucaparib alone",8.34% (active)
same,viability,"[3]; at 5 µM, OCI-C5x cells, without rucaparib",7.07% (active)
same,viability,"[3]; at 5 µM, OCI-P5x cells, with rucaparib 20 µM, 100% = cells with rucaparib alone",12.4% (active)
same,viability,"[3]; at 5 µM, OCI-P5x cells, without rucaparib",7.92% (active)
